Only some compounds are listed: those with a hit (about 1.4% of all), similar ones and a draw of the others.
mIDH1 inhibitor: blocks human mutant IDH1 R132H enzyme; Potency, µM (series often up to 76.6 µM), usual class: inhibitors; 390,000 tested, 0.093% active; O75874; IDH1-R132H enzyme, NADPH consumption, diaphorase/resazurin fluorescence; note: nearly all actives have a fitted effect of over 65% in size
Target sequence (O75874 whole entry R132H, stated change not applied): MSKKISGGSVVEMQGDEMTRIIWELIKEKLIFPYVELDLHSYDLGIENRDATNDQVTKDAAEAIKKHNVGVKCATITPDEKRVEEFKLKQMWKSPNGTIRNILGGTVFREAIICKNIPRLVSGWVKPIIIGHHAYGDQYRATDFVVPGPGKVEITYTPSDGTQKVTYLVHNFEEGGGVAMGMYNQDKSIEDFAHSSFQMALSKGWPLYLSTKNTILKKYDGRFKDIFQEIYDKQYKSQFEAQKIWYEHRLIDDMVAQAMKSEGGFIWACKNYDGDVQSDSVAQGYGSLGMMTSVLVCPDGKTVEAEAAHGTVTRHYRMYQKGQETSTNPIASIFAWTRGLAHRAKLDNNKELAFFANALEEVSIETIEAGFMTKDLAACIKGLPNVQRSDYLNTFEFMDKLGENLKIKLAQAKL
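IDH1-R132H (0.5 ug/mL dispensed) in pH 7.5 Tris buffer was preincubated 30 min with compound, then given a substrate mix of 0.016 mM NADPH and 2 mM alpha-KG for 80 min at room temperature; remaining NADPH was read by diaphorase/resazurin fluorescence.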
LDHA inh: inhibitors of human lactate dehydrogenase A. P00338. purified LDHA, NADH/diaphorase-resazurin fluorescence; hits give low values. activity change, % (values are at about 110 or 230 µM). 480,000 tested, 0.15% active; in the data active = activity change below about -30%; inconclusive = mostly about -25% to -30%
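Resorufin fluorescence (ex540/em590), read at 0 and 20 min after diaphorase/resazurin addition, reports the NADH left after a 5 min room-temperature reaction of 2 nM human LDH5 with 0.06 mM NADH and 0.2 mM pyruvate.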
TrxR1 substrate: substrates of rat thioredoxin reductase 1 | purified TrxR1 substrate turnover, NADPH consumption readout | O89049 | 390,000 tested, 0.01% active | Potency, µM (series often up to 114 µM); note: nearly all actives have a fitted effect of over 50% in size
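Rat TrxR1, dispensed at 90 nM, was prereduced with 400 uM NADPH (final) for 5 min at ~22 deg C, then incubated with compound 15 min before 400 uM selenite. A first-read NADPH fluorescence drop versus no-compound background flagged substrates.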
GLS inh: blocks human kidney-isoform glutaminase activity. O94925. GLS enzymatic activity, qHTS titration. Potency, µM (highest dose often 45.5 µM), hits mostly inhibitors. 410,000 tested, 0.21% active. AID 624170
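Assay buffer: 45 mM KH2PO4 pH 8.2, 0.02% Tween-20. hKGA acts on L-glutamine (1 mM solution added); product glutamate is reported by an oxidase/peroxidase Amplex Red coupling, with fluorescence taken at baseline and 30 min.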
rTrxR1 inhibitor: blocks rat thioredoxin reductase 1 | Potency, µM (highest dose often 114 µM), most hits filed as inhibitors | AID 588453 | O89049 | 390,000 tested, 1% active | recombinant rTrxR1, NADPH fluorescence consumption, selenite substrate; note: nearly all actives have a fitted effect of over 65% in size
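Rat TrxR1 (90 nM in the dispensed reagent) was pre-reduced with 400 uM NADPH for 5 min at room temperature, then incubated with compound for 15 min. After 400 uM selenite was added, NADPH fluorescence (Ex 340/Em 450 nm) was followed for 8 min.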
PKM2 act: activators of human pyruvate kinase M2. 260,000 tested, 0.34% active. Potency, µM (titrated, usually from 57.5 µM), usual class: activators. purified PKM2, Kinase-Glo ATP luminescence, activation; response scale: 0% is enzyme alone, no compound; note: nearly all actives have a fitted effect of over 55% in size
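hPK-M2, >95% pure; 0.1 mM ADP / 0.5 mM PEP final; imidazole pH7.2 buffer w/ 7 mM MgCl2, 50 mM KCl; 1 h RT; Kinase-Glo lum. Intermediate enzyme activity for dual inhibitor/activator qHTS.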
Numbers stand for hits; i = inactive; ? = inconclusive; nt = no result shown; [ ] = dose if it differs, or a comment. Unless noted, calls come from the whole dose curve; as a rule, active = well fitted curve in the direction sought with a large enough effect; inconclusive = small, poorly fitted or top-dose-only effect, or another doubt; inactive = no such curve, though single readings can be large; an effect the other way counts as inactive or inconclusive.

SMILES | mIDH1 inhibitor | LDHA inh | TrxR1 substrate | GLS inh | rTrxR1 inhibitor | PKM2 act
N#Cc1ccsc1NC(=O)CCS(=O)(=O)c1ccccc1 | i | i | i | i | 3.16µM | i
C[C@H](CO)N1C[C@H](C)[C@@H](CN(C)S(=O)(=O)c2cccc(F)c2)OCc2cn(nn2)CCCC1=O | i | -34.3 | nt | i | nt | nt
CCCCn1c(CCC(=O)O)ccc1-c1cccs1 | i | i | i | i | 35µM | ?
CCc1cc(C(=O)OC)c(N)s1 | nt | i | nt | nt | nt | nt
O=[N+]([O-])c1c(NCCO)cc(N2CCCCC2)c2nonc12 | i | i | i | i | i | i
CCN(CC)C(=O)CC(c1cc(OC)c(OC)c(OC)c1)c1c(OC)cc(OC)c2ccc(=O)oc12 (stereo not given) | i | i | i | i | i | i
O=C1C=CC(=O)N1c1cccc2cccnc12 | i | i | i | i | 56.2µM | nt
NC(=O)c1ccccc1NCC(=O)c1ccc(Cl)cc1 | 52µM | i | i | i | i | nt
O=C1C(Cl)=C(NCCCO)C(=O)c2ccccc21 | i | i | i | i | i | i
CC(=O)CCS(=O)(=O)c1ccc(Oc2ccc(S(=O)(=O)CCC(C)=O)cc2)cc1 | i | i | i | i | 50µM | i
C(#CCN1CCN(CC#CCOC(c2ccccc2)c2ccccc2)CC1)COC(c1ccccc1)c1ccccc1 | nt | i | nt | nt | nt | nt
CCCN(CCC)C1=N/C(=C\c2ccco2)C(=O)N1c1ccccc1 | i | i | i | i | 25.1µM | i
COc1cc(-c2cc(=O)c3c(O)c(OC)c(OC)c(O)c3o2)ccc1O | i | i | i | 2.8µM | i | i
Cc1ccccc1Oc1ccc2c(c1)[C@@H]1C[C@H](N(C)C(=O)c3cccnc3)[C@H]([C@H](C)O)C(=O)N1CC2 | i | -32 | nt | i | nt | nt
CCn1cc(-c2ccnc3cc(C(=O)O)nn23)c(C)n1 | i | i | i | i | i | nt
O=C1CC(c2ccco2)Sc2nc3ccccc3n21 (stereo not given) | i | i | i | i | 12.6µM | i
Cc1ccc(/C=C/C(=O)Nc2cccnc2)o1 | i | i | i | i | 31.6µM | i
O=C(CSc1ccccc1)N1CCN(S(=O)(=O)c2cccs2)CC1 | i | i | i | i | i | 1.1µM
Cc1nc2scc(-c3ccccc3)c2c(=O)n1N | i | i | i | i | i | i
Cc1ccc(Nc2c(-c3ccc(C)o3)nc3ccccn23)cc1 | nt | i | i | nt | ? | nt
O=C1ON=C(c2ccccc2)/C1=C/c1ccc(OS(=O)(=O)c2ccccc2)cc1 | i | -38.6 | i | ? | 2.82µM | ?
Cc1ccc(CNC(=O)C2CCCCC2)s1 | nt | i | nt | nt | nt | nt
O=C1NC(=O)/C(=C/c2ccco2)N1 | nt | i | i | i | i | nt
CCN(CC)c1ccc(/C=N/Nc2ccccc2)c(O)c1 | i | i | i | i | 8.91µM | i
CCN(CC)C(=O)CC(c1cc(OC)c(OC)c(OC)c1)c1c(OC)cc(OC)c2c(-c3ccccc3)cc(=O)oc12 (stereo not given) | i | i | i | 11.2µM | i | i
O=C(O)CC1CC(O)CCC1=O (stereo not given) | nt | i | nt | i | nt | nt
N#Cc1nc(C2CC2)oc1N1CCN(C(=O)c2cncc(Br)c2)CC1 | nt | i | nt | nt | nt | nt
CCn1c(CSc2nnc(C3CC3)n2-c2ccccc2)nc2cc(S(=O)(=O)N(C)C)ccc21 | nt | i | nt | nt | nt | nt
Cc1nc2ccc(C(=O)OCC(=O)NC3CCCC3)cc2nc1C | nt | i | nt | nt | nt | nt
CCOc1cccc2cc(-c3nc(-c4ccc(F)cc4)no3)c(=O)oc12 | nt | i | nt | nt | nt | nt

Screening data as filed in PubChem.
